# Compound activity (PubChem)
# Shown are actives, neighbours in structure and some others; about 4.6% of the full set was active somewhere.
# KKLEB tox = counter-screen for CF NF-kB inhibitors: cytotoxicity; activity change (cytotoxicity), % at 5 µM; 0.36% of 360,000 active; AID 602141; KKLEB CF airway cells viability, ATPlite luminescence, overnight; hits give low values; cells stimulated with P. aeruginosa culture filtrate;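 active means corrected activity change at or below -50% at 5 µM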
# HIF-2a inh = HIF-2a inhibition. 786-0 RCC cells HIF-2a reporter, luciferase luminescence, overnight. inhibition, % at 18.8 µM. 0.72% of 360,000 active;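 active means inhibition of the luminescence signal of 40% or more relative to plate controls, in a single-dose primary screen at 18.75 µM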
# CF NFkB block = cystic fibrosis NF-kB activation inhibition. KKLEB NF-kB-GFP reporter, PAF-induced, GFP fluorescence overnight. inhibition, % at 5 µM. 0.86% of 360,000 active;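 active means at least 50% inhibition at 5 µM, scaled per plate between neutral and stimulator controls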;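 further: PAF is a Pseudomonas aeruginosa culture filtrate used as stimulus; plate controls were PAF-stimulated DMSO wells for no effect and unstimulated DMSO wells for full effect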
# Mdm2 MdmX PPI = human Mdm2/MdmX binding inhibition; SaOS-2 split-luciferase Mdm2/MdmX complementation, luminescence; inhibition, % at 8 µM; 3% of 330,000 active; AID 485346;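 active means inhibition of at least 50% at 8 µM in the primary screen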
# ABHD5-PLIN5 inh = inhibitors of human ABHD5-perilipin-5 interaction; Q00G26+Q8WTS1; Split G. princeps luciferase complementation, luminescence, 4 h; inhibition, % at 4 µM; 0.78% of 360,000 active; AID 602281;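 active means inhibition above the mean inhibition across every tested compound plus 3 SD, cut at about 22% in these data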;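 further: 0% = DMSO only wells and the 100% control is not disclosed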
# Target sequence (Q00G26 whole entry, looked up): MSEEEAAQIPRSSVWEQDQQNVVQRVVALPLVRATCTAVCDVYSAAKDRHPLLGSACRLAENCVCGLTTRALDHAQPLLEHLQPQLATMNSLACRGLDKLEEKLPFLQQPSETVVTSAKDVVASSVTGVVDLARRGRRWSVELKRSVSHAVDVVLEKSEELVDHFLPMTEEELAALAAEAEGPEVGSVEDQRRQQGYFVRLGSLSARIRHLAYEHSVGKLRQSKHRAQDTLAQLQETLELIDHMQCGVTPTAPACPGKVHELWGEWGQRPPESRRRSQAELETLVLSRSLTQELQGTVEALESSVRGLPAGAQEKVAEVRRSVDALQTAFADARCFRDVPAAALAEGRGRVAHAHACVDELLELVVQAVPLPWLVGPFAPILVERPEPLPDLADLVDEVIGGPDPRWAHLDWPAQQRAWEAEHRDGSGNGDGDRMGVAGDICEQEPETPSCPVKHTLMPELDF
# Target sequence (Q8WTS1 whole entry, looked up): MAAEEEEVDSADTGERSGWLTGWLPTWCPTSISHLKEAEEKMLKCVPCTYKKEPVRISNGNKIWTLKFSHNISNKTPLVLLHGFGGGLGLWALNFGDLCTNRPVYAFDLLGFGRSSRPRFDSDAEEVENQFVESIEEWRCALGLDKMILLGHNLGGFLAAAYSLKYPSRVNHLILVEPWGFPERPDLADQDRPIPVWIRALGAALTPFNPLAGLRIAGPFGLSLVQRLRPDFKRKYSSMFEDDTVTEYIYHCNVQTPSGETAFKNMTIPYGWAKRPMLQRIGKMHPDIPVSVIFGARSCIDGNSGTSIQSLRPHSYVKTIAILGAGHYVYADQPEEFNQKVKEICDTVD
# Peg3 prom inh = Peg3 promoter activity inhibition | HeLa PEG-Prom luciferase reporter, luminescence, overnight | 1.7% of 360,000 active | AID 588405 | inhibition, % at 20 µM;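 active means inhibition of at least 50% at 20 µM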
# Mdm2-MdmX conf = confirmation of human Mdm2/MdmX interaction inhibitors | shares compounds with Mdm2 MdmX PPI | Mdm2-MdmX binding, luminescent assay | inhibition, % at 8 µM | 55% of 10,000 active | AID 489028; in the data active means inhibition above about 40%
# FLuc counter = inhibits full-length luciferase, flagging false Mdm2/MdmX hits. 77% of 6,200 active. inhibition, % at 8 µM. SaOS-2 full-length luciferase counterscreen, luminescence. shares compounds with Mdm2 MdmX PPI. AID 504607;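 active means mean inhibition at 8 µM reaching about 37%, which flags the compound as non-specific, limit read from the data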;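 further: p53-null SaOS-2 cells with luciferase driven by a doxycycline-inducible promoter; compound on cells about two nights before reading with doxycycline added after day one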
# * = called active by the depositor; . = not tested or not shown.
SMILES,KKLEB tox,HIF-2a inh,CF NFkB block,Mdm2 MdmX PPI,ABHD5-PLIN5 inh,Peg3 prom inh,Mdm2-MdmX conf,others
COc1ccccc1N1CCN(Cc2ccc(OC)c(OC)c2OC)CC1,17,16,-18,5,-1,2,.,
CN(C)c1ccc(NC2=C(Cl)C(=O)c3ccccc3C2=O)cc1,-82*,96*,80*,100*,2,100*,99*,FLuc counter=2
CC1CCCC(NC(=O)COC(=O)CCC(=O)c2ccc(F)cc2)C1C (stereo not drawn),8,12,-13,14,2,6,.,
O=C(NCCC1=CCCCC1)c1c(O)nc2sccn2c1=O,23,-61,-17,80*,-1,-16,57*,FLuc counter=68*
O=C(Nc1cc(F)ccc1F)N1CCN(c2ccnc3cc(Cl)ccc23)CC1,-4,32,7,23,-7,18,.,
NNc1nc2sc3c(c2c(=O)n1Cc1ccccc1)CCC3,1,-23,4,-6,0,5,.,
Cc1ccc(N(C(=O)c2nsc(Cl)c2Cl)C(C(=O)NC2CCCC2)c2ccc(O)cc2)cc1C (stereo not drawn),-23,-97,27,-4,-11,-56,.,
CC(=O)O[C@H]1C(=O)[C@@]2(C)[C@H]([C@H](OC(=O)c3ccccc3)[C@]3(O)C[C@H](OC(=O)[C@H](O)C(NC(=O)c4ccccc4)c4ccccc4)C(C)=C1C3(C)C)[C@]1(OC(C)=O)CO[C@@H]1C[C@@H]2O (stereo partly drawn),-4,10,4,48,1,20,.,
O=C(Nc1cccc([N+](=O)[O-])c1)c1cccc(C(=O)Nc2cccc([N+](=O)[O-])c2)c1,-10,25,-14,76*,1,34,45*,FLuc counter=71*
CCCCOCCCNC(=O)C[C@@H]1C[C@@]2(C(=O)OCC)CCC=C2N(Cc2ccc(Cl)cc2Cl)C1=O,.,1,.,.,15,.,.,
CN(C)c1ccc(/C=C2\C(=N)N3C(=NC2=O)Sc2cc(S(C)(=O)=O)ccc23)cc1,.,.,.,89*,.,.,-4,
Clc1ccc(CSc2nnc(-c3ccncc3)s2)cc1,2,-90,-17,16,3,-40,.,
O=C1/C(=C\c2c(NCCOCCO)nc3ccccn3c2=O)SC(=S)N1Cc1ccco1,15,-2,-52,54*,3,10,28,
COc1ccc(CCNC(=O)Nc2nc(C(N)CCc3ccccc3)cs2)cc1OC (stereo not drawn),1,1,0,.,-2,28,.,
COc1ccc(C2=Nn3c(nnc3-c3ccccc3Cl)SC2)cc1OC1CCOC1 (stereo not drawn),-25,-94,38,63*,-1,-49,40,FLuc counter=63*
CC1(C)Cc2c(c(N3CCOCC3)nc3sc(C(N)=O)c(N)c23)CO1,0,30,19,18,-3,9,.,
COc1ccc(OCC(O)Cn2c(=N)n(CCN3CCCCC3)c3ccccc32)cc1 (stereo not drawn),-12,22,7,53*,3,16,41*,FLuc counter=77*
Oc1ccc(F)c(CN2CCN(c3ncc(Cc4ccccc4)cn3)CC2)c1,.,-6,.,.,-7,.,.,
Cc1ccc(-c2nc(C(=O)NCCCN(C)C)cc3c2[nH]c2ccccc23)cc1,-4,-23,-57,66*,4,91*,27,
COc1ccc([C@H]2C[C@H](n3cc(COC(=O)c4ccccc4)nn3)[C@@H](O)CN2CC2CCCCC2)cc1,-19,12,4,.,1,-19,.,
Cc1cc(C(F)(F)F)c2c(=O)[nH]c(=O)n(Cc3ccccc3)c2n1,-8,9,8,14,5,-1,.,
Cc1nc(N2CCN(C)CC2)c2c(C)c(C(=O)Nc3ccc(C)c(F)c3)sc2n1,-11,-55,20,50*,4,17,34,
Cc1c(C#N)c(NC(=O)CCl)n(Cc2cccs2)c1C,-28,30,24,94*,-4,50,76*,FLuc counter=38*
CS(=O)(=O)c1nc([N+](=O)[O-])nn1CCCc1ccccc1,-44,18,90*,55*,21,60*,19,
COc1ccc(/C(N)=N/OC(=O)c2ccc3c(c2)OCO3)cc1OC,-6,-267,10,91*,2,-179,16,
SMILES,KKLEB tox,HIF-2a inh,CF NFkB block,Mdm2 MdmX PPI,ABHD5-PLIN5 inh,Peg3 prom inh,Mdm2-MdmX conf,others
Cc1ccc(C(=O)c2nc(C(=O)NCCO)nc3ccccc23)cc1,2,-30,-40,-4,-4,-43,.,
c1ccc2c(-c3ccc(OCCN4CCCCC4)cc3)c(-c3ccsc3)sc2c1,-27,10,23,68*,16,46,25,
CCOc1ccccc1/C=N/NC(=O)c1c(C)nc2ccc(Br)cn12,6,13,22,-20,-1,-1,.,
CNC(=O)c1cn2c3c(ccc(Cl)c3c1=O)OC(C)C2 (stereo not drawn),-2,1,-8,.,6,-60,.,
CN(CC(=O)Nc1ccccc1Br)C(=O)c1cccn1C,10,-11,-4,-18,-3,4,.,
Cc1cccc(C(=O)Nc2nnc(Cc3ccccc3)s2)c1,9,-49,-15,-5,-3,-17,.,
CC(C)COc1ccc(C(=O)Nc2ccc(NC(=O)c3ccco3)c(Cl)c2)cc1,9,-86,-9,60*,-3,-33,10,
CC(=O)NC(c1ccco1)c1cc(Cl)c2cccnc2c1O (stereo not drawn),13,17,7,.,-4,49,.,
O=C(CN1CCCCC1)Nc1ccc(S(=O)(=O)c2ccc(NC(=O)CN3CCCCC3)cc2)cc1,-15,-1,7,.,-14,-5,.,
O=C(C[C@H]1C[C@H](C(=O)N2CCCCC2)[C@@]2(CCc3ccccc3)c3[nH]c4ccc(Cl)cc4c3CCN2C1=O)NCc1cccc(C(F)(F)F)c1,-29,3,43,66*,6,5,61*,FLuc counter=34
CCOC(=O)c1cnc(-n2nc(C)cc2C)nc1Nc1ccc(N(C)C)cc1,-22,-5,12,71*,0,33,48*,FLuc counter=61*
O=C(c1ccco1)N(Cc1ccc2c(c1)OCO2)Cc1cc2cc3c(cc2[nH]c1=O)OCO3,-2,23,-18,60*,5,-4,16,
COc1cccc(NC(=O)CN(C)C(=O)CCNS(=O)(=O)c2ccc(C)cc2)c1,11,12,25,13,0,8,.,
N/C(CCS(=O)(=O)c1ccc(Cl)cc1)=N\OC(=O)c1ccc(Cl)cc1,-15,31,12,55*,0,29,18,
